# HIF-2a inh = HIF-2a reporter inhibitors, primary screen, luminescence, 786-0 RCC cells; 786-0 RCC cells HIF-2a reporter, luciferase luminescence, overnight; inhibition, % at 18.8 µM; 360,000 tested, 0.72% active;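 active = inhibition of the luminescence signal of 40% or more relative to plate controls, in a single-dose primary screen at 18.75 µM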
# Peg3 prom inh = Peg3 promoter-driven luciferase inhibitors, primary screen, cell-based, HeLa, luciferase luminescence; HeLa PEG-Prom luciferase reporter, overnight; inhibition, % at 20 µM; 360,000 tested, 1.7% active; AID 588405, 2011;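 active = inhibition of at least 50% at 20 µM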
# KKLEB tox = cytotoxicity in KKLEB CF airway cells, primary screen, cytotoxicity control for CF NF-kB inhibitor project, cell-based, uHTS, fluorescence assay plates; AID 602141, 2011; KKLEB CF airway cells viability, ATPlite luminescence, overnight; stronger effect = lower value; cells stimulated with P. aeruginosa culture filtrate; activity change (cytotoxicity), % at 5 µM; 360,000 tested, 0.36% active;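 active = corrected activity change at or below -50% at 5 µM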
# ABHD5 PLIN5 PPI = ABHD5-PLIN5 interaction inhibitors, primary screen, cell lysate, split luciferase complementation, luminescence; Perilipin-5 (Homo sapiens) + 1-acylglycerol-3-phosphate O-acyltransferase ABHD5 (Homo …; 360,000 tested, 0.78% active; Split G. princeps luciferase complementation, 4 h; inhibition, % at 4 µM;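 active = inhibition above the mean inhibition across every tested compound plus 3 SD, cut at about 22% in these data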;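 also: 0% = DMSO only wells and the 100% control is not disclosed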
# CF NFkB inh = inhibitors of PAF-induced NF-kB signaling, primary screen, cell-based, GFP fluorescence, uHTS; 360,000 tested, 0.86% active; KKLEB NF-kB-GFP reporter, GFP fluorescence overnight; inhibition, % at 5 µM;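 active = at least 50% inhibition at 5 µM, scaled per plate between neutral and stimulator controls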;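 also: PAF is a Pseudomonas aeruginosa culture filtrate used as stimulus; plate controls were PAF-stimulated DMSO wells for no effect and unstimulated DMSO wells for full effect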
# Mdm2 MdmX PPI = inhibitors of human Mdm2-MdmX association, primary screen, cell-based, luminescence, split luciferase, SaOS-2, uHTS; inhibition, % at 8 µM; 330,000 tested, 3% active; Protein Mdm4 (Homo sapiens) + E3 ubiquitin-protein ligase Mdm2 (Homo sapiens), …; SaOS-2 split-luciferase Mdm2/MdmX complementation;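 active = inhibition of at least 50% at 8 µM in the primary screen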
# Target sequence (O15151 whole entry, looked up): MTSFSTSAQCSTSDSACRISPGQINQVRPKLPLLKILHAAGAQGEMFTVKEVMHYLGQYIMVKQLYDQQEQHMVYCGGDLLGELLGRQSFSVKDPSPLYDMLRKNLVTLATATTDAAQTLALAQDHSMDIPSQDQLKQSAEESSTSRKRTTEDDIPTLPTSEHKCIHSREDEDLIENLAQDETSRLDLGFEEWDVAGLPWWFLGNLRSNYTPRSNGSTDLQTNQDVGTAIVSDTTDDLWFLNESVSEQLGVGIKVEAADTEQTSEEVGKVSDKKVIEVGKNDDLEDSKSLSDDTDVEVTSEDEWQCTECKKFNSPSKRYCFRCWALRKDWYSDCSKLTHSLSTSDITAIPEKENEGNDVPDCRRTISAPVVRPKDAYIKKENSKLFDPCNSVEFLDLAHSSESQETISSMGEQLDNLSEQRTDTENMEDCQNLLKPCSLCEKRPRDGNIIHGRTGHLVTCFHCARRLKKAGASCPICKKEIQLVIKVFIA
# Target sequence (Q00987 whole entry, looked up): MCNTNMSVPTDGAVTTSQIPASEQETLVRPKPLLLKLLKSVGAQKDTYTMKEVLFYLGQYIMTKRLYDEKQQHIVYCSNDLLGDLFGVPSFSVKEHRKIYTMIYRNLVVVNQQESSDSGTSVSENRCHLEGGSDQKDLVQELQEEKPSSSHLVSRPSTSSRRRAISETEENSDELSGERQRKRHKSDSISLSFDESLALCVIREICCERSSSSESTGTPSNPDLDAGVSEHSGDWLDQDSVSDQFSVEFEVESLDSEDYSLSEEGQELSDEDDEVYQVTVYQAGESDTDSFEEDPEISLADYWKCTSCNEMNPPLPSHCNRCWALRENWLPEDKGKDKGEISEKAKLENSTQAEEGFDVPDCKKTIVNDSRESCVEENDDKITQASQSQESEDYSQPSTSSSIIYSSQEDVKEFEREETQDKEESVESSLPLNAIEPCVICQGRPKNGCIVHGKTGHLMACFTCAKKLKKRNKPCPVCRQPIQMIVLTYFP
# Mdm2 MdmX conf = Mdm2-MdmX complex disruptors, retested hits, confirmation, luminescence, single concentration. inhibition, % at 8 µM. shares compounds with Mdm2 MdmX PPI. Mdm2-MdmX binding, luminescent assay. 10,000 tested, 55% active; in the data active = inhibition above about 40%
# Full FLuc ctr = full-length luciferase signal inhibition, confirmation, counter-screen for Mdm2/MdmX interaction inhibitor project, cell-based, single concentration, SaOS-2; shares compounds with Mdm2 MdmX PPI; SaOS-2 full-length luciferase counterscreen, luminescence; inhibition, % at 8 µM; 6,200 tested, 77% active;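 active = mean inhibition at 8 µM reaching about 37%, which flags the compound as non-specific, limit read from the data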;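 also: p53-null SaOS-2 cells with luciferase driven by a doxycycline-inducible promoter; compound on cells about two nights before reading with doxycycline added after day one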
# Active calls of the source: *; x = not tested or not shown. An excerpt weighted towards active compounds, which were near 4.6% of everything screened.
SMILES,HIF-2a inh,Peg3 prom inh,KKLEB tox,ABHD5 PLIN5 PPI,CF NFkB inh,Mdm2 MdmX PPI,Mdm2 MdmX conf,Full FLuc ctr
CC(=O)Nc1c(C(=O)O)ccc(C)c1OCc1ccccc1,2.5,2.2,28.6,-0.5,-20.7,x,x,x
CCCCCCCCN1C(=O)[C@H](CC(=O)N2CCN(C(=O)c3ccco3)CC2)C[C@@]2(C(=O)OCC)CCCC=C12,-3.5,x,x,6.5,x,x,x,x
C[C@@]12C(=O)Nc3ccc(F)cc3C(=O)N1[C@H]1c3cc(Cl)ccc3OC[C@@H]1[C@@H]2c1ccccc1,26.1,37.4,-18.6,14.2,30.0,56.2*,33.6,x
COc1ccc([C@H]2CC(=O)C=C(c3ccc4cc[nH]c4c3)C2)cc1,-65.9,-20.8,-7.7,-9.9,-6.4,32.0,x,x
CCC1=Nc2cc(C(=O)NCCN3CCOCC3)ccc2Sc2ccccc21,-1.3,3.1,-13.0,8.5,5.0,8.4,x,x
Cn1c(C(=O)NCc2cccs2)cc2oc3ccccc3c21,-256.4,-271.6,17.6,6.0,-8.3,77.4*,72.4*,27.7
Cc1ccccc1OCC(O)Cn1c(=N)n(Cc2ccccc2)c2ccccc21 (stereo not drawn),9.9,110.4*,-10.5,15.6,8.8,97.4*,95.7*,28.9
Nc1ncc(Br)cc1S(=O)(=O)NCCc1ccccc1,7.6,22.7,-3.4,0.3,-0.1,23.5,x,x
CCCC(=O)Nc1ccc(-c2csc(N/N=C\c3ccncc3)n2)cc1,-174.1,68.0*,0.5,6.6,-26.5,64.7*,7.3,x
Cc1ccc(S(=O)(=O)/N=C2\C=C(Nc3ccc(O)cc3)C(=O)c3ccccc32)cc1,70.5*,105.3*,-80.2*,-6.3,83.1*,95.1*,89.2*,4.6
CCOC(=O)C1(Cc2ccccc2C(F)(F)F)CCN(C2CCN(C(C)C)CC2)CC1,7.5,8.3,-15.8,0.8,17.1,73.0*,59.1*,54.4*
CCCCn1cnc2c(c(-c3ccccc3)c(-c3ccccc3)n2Cc2ccco2)c1=N,14.5,-4.2,-8.5,11.6,8.5,97.9*,73.2*,59.7*
Cc1ccc(CNCC(O)(c2ccccc2)c2ccc(Cl)cc2)cc1 (stereo not drawn),-3.6,-6.0,-8.2,-11.2,1.3,x,x,x
Cn1nccc1-c1coc2c(C(=O)NCc3ccccc3)cccc12,-151.1,-133.7,-6.4,2.9,-7.1,x,x,x
CC1=C(C#N)C(=O)NC1(C)O (stereo not drawn),7.4,-8.0,12.4,-7.7,-14.6,x,x,x
CCN(CC)C(=O)C1=C(C)N(CCC2=CCCCC2)C(=O)C(CC(=O)NCc2cccc3ccccc23)C1 (stereo not drawn),-0.3,0.9,4.0,6.6,-3.1,x,x,x
COc1ccc(-c2cc(C3CCN(c4ccc(C(C)=O)cc4[N+](=O)[O-])CC3)[nH]n2)cc1,5.3,24.5,9.5,2.1,7.5,51.8*,46.4*,51.4*
CSc1cc(-c2ccc(Cl)cc2)n(Cc2ccccc2)c(=O)c1C#N,11.3,54.2*,-53.5*,0.8,69.9*,98.0*,7.4,x
Cc1ccc(Cl)cc1NC(=O)Cn1c(C)csc1=O,7.9,4.7,-6.0,-0.4,-1.4,-10.0,x,x
O=C(Nc1ccc(NC(=O)c2ccc(Cl)c(S(=O)(=O)N3CCOCC3)c2)cc1)c1ccccc1,2.6,6.0,-18.5,-2.1,5.7,57.6*,44.6*,48.4*
CC(C)(C)c1ccc(-c2nc(N)nc(N)n2)cc1,-212.0,-159.9,-8.2,-4.4,-3.0,4.2,x,x
Cc1ccc(O)c(C(=O)c2cnc3c(c2)CN(C)C(=O)N3)c1,16.3,20.4,-6.9,6.1,17.8,62.9*,48.6*,56.0*
Cc1cccc(NC(=O)c2cc3n(n2)C(C(F)(F)F)CC(c2ccc4c(c2)OCO4)N3)c1 (stereo not drawn),-1.4,37.1,-10.6,-7.5,9.7,51.5*,75.4*,47.5*
Cc1oc(-c2ccc(Cl)cc2)nc1CS(=O)CC(=O)NCc1ccccc1 (stereo not drawn),-0.2,6.0,12.5,3.9,-10.1,3.6,x,x
CCOc1ccc2nc(NC3=NC(c4ccc(OC)cc4)CC(=O)N3)nc(C)c2c1 (stereo not drawn),13.8,62.4*,-16.0,0.8,10.9,98.5*,39.5,30.6
SMILES,HIF-2a inh,Peg3 prom inh,KKLEB tox,ABHD5 PLIN5 PPI,CF NFkB inh,Mdm2 MdmX PPI,Mdm2 MdmX conf,Full FLuc ctr
O=C1c2ccccc2C(=O)C1(O)O,x,x,x,x,x,8.0,x,x
O=c1[nH]c2ccccc2nc1-c1ccccc1,-179.4,-121.4,15.8,1.1,-7.3,-3.6,x,x
Cc1cc(C)n2nc(C(=O)OCC(=O)Nc3ccc(C)c(S(=O)(=O)N4CCOCC4)c3)nc2n1,4.2,6.0,2.0,3.5,-20.8,14.5,x,x
CCOC(=O)Cn1c(S(=O)(=O)Cc2cccc(F)c2)nc(-c2ccccc2)c1-c1ccccc1,3.6,37.7,5.7,-5.3,-4.5,81.2*,56.3*,67.2*
O=[N+]([O-])c1ccc(Cl)c(-c2ccc(/C=N/c3c(-c4ccco4)nc4ccccn34)o2)c1,-25.3,-45.1,2.2,3.2,-21.5,66.1*,-1.1,x
Cc1ccc(-c2cc(NC(=O)CCl)n(-c3ccccc3)n2)cc1,-179.8,37.2,-13.6,8.2,-48.5,92.4*,19.1,x
CCCCNc1cc(=O)n(C)c(=O)n1C,2.3,13.7,-0.5,-0.2,0.5,16.6,x,x
Cc1cc(/C=C2\SC(=S)N(C)C2=O)c(C)n1-c1cccc(O)c1,-76.8,27.5,-13.5,6.4,20.8,77.6*,79.5*,97.8*
COc1cc(C(=O)NCC(=O)N2CCN(S(=O)(=O)c3cc(C)ccc3C)CC2)cc(OC)c1OC,31.8,12.4,-15.8,2.2,14.0,53.3*,52.5*,42.2*
CN1CCN(c2ccccc2NC(=O)c2ccc(-c3ccc(Br)cc3)o2)CC1,-45.1,24.7,-6.6,5.2,-38.2,47.9,x,x
CCc1ccc(NC(=O)Cn2c(=O)c3cccn3c3ccccc32)cc1,3.4,43.1,-17.1,-2.7,7.9,66.4*,60.5*,54.6*
Cc1cc(NC(=O)COC(=O)c2ccccc2S(=O)(=O)N(C)c2ccccc2)no1,8.9,32.6,-5.1,-0.7,9.2,96.3*,72.2*,43.4*
